Laboratory results published in PubChem BioAssay (NCATS).
Results filed as inconclusive are left out. Activity calls are given as the source filed them. Unless noted, calls follow the shape of the dose curve; as a rule, active = well fitted curve in the direction sought with a large enough effect; inconclusive = small, poorly fitted or top-dose-only effect, or another doubt; inactive = no such curve, though single readings can be large; an effect the other way counts as inactive or inconclusive.

Experiments:
[1] = molecular target: Tyrosine-protein kinase Yes (Homo sapiens) (UniProt P07947); experiment: qHTS for small molecule inhibitors of Yes1 kinase: Primary Screen (AID 686947);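 also: plate controls were DMSO with enzyme for no effect and no-enzyme DMSO wells for full effect; nearly all actives have a fitted effect of over 60% in size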
Procedure, shortened: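 In this qHTS format, inhibition is expressed relative to DMSO controls with enzyme (maximum) and without enzyme (minimum). The 60 min room-temperature reaction uses 0.1 mM ATP, with ADP detected by luminescence.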

[2] = qHTS assay for environmental chemicals that activate the Aryl hydrocarbon Receptor (AhR) signaling pathway (AID 651777); settings: 1A2-DRE human hepatoma cells, luciferase, 24 h; stronger effect = higher value; also: % of control where 0% means no effect; nearly all actives have a fitted effect of over 15% in size
Procedure, shortened: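 Quantitative HTS in stably transfected human liver-derived cells whose luciferase gene sits downstream of the CYP1A2 promoter and dioxin response element. After 24 hr exposure at 37 C, One-Glo luminescence was measured.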

[3] = molecular target: Peroxisome proliferator-activated receptor alpha (Homo sapiens) (UniProt Q07869); experiment: qHTS assay for small molecule agonists of the peroxisome proliferator-activated receptor alpha (PPARalpha) signaling pathway (AID 651778); settings: PathHunter PPARalpha complementation, chemiluminescence, 6 h; stronger effect = higher value; also: % of control where 0% means no effect
Procedure, shortened: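 Cells plated at 2,000/well and held overnight at 37 C, 5% CO2, then compound added by pin tool for 6 hr; after PathHunter detection reagent and 60 min at room temperature, chemiluminescence from enzyme complementation was read.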

[4] = qHTS assay for small molecule activators of the p53 signaling pathway (AID 651743; active = well fitted activation curve with a large enough effect in the signal ratio, not every such curve was filed as active; the % refers to the signal ratio; also: series mostly up to about 92 µM; % of control where 0% means no effect); settings: HCT-116 p53RE-bla, beta-lactamase FRET ratio, 16 h; activation: stronger effect = higher value
Procedure, shortened: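 Here HCT-116 cells with an integrated p53-responsive beta-lactamase gene were incubated with compounds (16 hours, 37 C) after a 5-hour plating period; beta-lactamase activity was detected as fluorescence intensity via B/G FRET substrate.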

[5] = qHTS assay for small molecule activators of the nuclear factor-kappa B (NF-kB) signaling pathway (AID 651749; active = well fitted activation curve with a large enough effect in the signal ratio; the % refers to the signal ratio; also: series mostly up to about 77 µM; % of control where 0% means no effect); settings: NF-kB-bla ME-180 cells, beta-lactamase FRET ratio, 16 h; stronger effect = higher value
Procedure, shortened: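 Beta-lactamase reporter expression, controlled by NF-kB response elements in ME-180 cells, was quantified fluorometrically via FRET disruption; cells at 2,000/well had been incubated with 23 nL test compound for 16 hr.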

[6] = qHTS assay for small molecule disruptors of the mitochondrial membrane potential - 1 hr assay (AID 651754; calls by dose curve; also: % is scaled to controls: 0 for no effect and ±100 for the full control effect; nearly all actives have a fitted effect of over 35% in size)
Procedure, shortened: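 In this qHTS format, a 1 hr compound treatment of HepG2 cells precedes Mito-MPS staining, and membrane potential is judged from aggregate (red) against monomer (green) fluorescence intensity.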

[7] = qHTS assay for small molecule disruptors of the mitochondrial membrane potential - 5 hr assay (AID 651755; calls by dose curve; also: % is scaled to controls: 0 for no effect and ±100 for the full control effect; nearly all actives have a fitted effect of over 40% in size)
Procedure, shortened: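 Seed HepG2 overnight, add compound, incubate 5 hr at 37C and 5% CO2, stain 30 min with Mito-MPS, then measure monomer (490/535 nm) and aggregate (540/590 nm) fluorescence.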

[8] = qHTS assay to identify small molecules that stimulate interleukin-8 (IL-8) secretion (AID 651758; active = well fitted activation curve with a large enough effect in the signal ratio; the % refers to the signal ratio; also: 0% is about no effect)
Procedure, shortened: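 Quantitative HTS in THP-1 monocytic cells at 2000 cells per well, with 16 hrs compound incubation at 37 C. IL-8 in the medium was then quantified by HTRF immunoassay, read after 1-3 hrs at room temperature.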

[9] = molecular target: Nuclear receptor ROR-gamma (Homo sapiens) (UniProt P51449); experiment: qHTS assay for small molecule antagonists of the retinoid-related orphan receptor gamma (ROR-gamma) signaling pathway (AID 651802);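 also: CHO cells with doxycycline-induced ROR-gamma expression; luciferase reporter luminescence driven by ROR response element; series mostly up to about 92 µM; % is scaled to controls: 0 for no effect and ±100 for the full control effect; nearly all actives have a fitted effect of over 60% in size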
Procedure, shortened: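 Doxycycline-induced reporter activity in engineered CHO cells (TET-inducible ROR, RORE-LUC) was measured by luminescence after 16hr compound exposure at 37C.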

[10] = molecular target: Tumor necrosis factor (Homo sapiens) (UniProt P01375); experiment: qHTS assay to identify small molecules that stimulate Tumor Necrosis Factor-alpha (TNF-alpha) secretion (AID 651757; active = well fitted curve in the direction sought with a large enough effect in the signal ratio; the % refers to the signal ratio; also: 0% is about no effect)
Procedure, shortened: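 Using 3000 THP-1 cells per well, compounds and controls were applied for 17 hrs at 37 C. Detection followed with two labeled anti-TNF-alpha antibodies (cryptate donor, XL665 acceptor) for 3 hr at room temperature, measured by TR-FRET.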

Sequence of Peroxisome proliferator-activated receptor alpha (Homo sapiens) (Q07869 whole entry, looked up): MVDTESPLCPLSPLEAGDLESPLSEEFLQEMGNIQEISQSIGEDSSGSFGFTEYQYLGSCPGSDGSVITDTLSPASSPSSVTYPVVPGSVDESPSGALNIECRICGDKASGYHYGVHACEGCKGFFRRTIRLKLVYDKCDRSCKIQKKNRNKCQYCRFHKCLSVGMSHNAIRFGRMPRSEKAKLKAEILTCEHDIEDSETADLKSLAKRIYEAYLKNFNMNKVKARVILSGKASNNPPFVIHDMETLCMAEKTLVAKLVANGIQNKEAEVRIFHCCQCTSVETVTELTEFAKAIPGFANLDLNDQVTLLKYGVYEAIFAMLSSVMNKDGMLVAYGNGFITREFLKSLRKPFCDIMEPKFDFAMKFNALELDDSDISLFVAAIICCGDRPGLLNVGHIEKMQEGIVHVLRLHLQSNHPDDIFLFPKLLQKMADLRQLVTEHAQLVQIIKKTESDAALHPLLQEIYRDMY
Sequence of Tyrosine-protein kinase Yes (Homo sapiens) (P07947 whole entry, looked up): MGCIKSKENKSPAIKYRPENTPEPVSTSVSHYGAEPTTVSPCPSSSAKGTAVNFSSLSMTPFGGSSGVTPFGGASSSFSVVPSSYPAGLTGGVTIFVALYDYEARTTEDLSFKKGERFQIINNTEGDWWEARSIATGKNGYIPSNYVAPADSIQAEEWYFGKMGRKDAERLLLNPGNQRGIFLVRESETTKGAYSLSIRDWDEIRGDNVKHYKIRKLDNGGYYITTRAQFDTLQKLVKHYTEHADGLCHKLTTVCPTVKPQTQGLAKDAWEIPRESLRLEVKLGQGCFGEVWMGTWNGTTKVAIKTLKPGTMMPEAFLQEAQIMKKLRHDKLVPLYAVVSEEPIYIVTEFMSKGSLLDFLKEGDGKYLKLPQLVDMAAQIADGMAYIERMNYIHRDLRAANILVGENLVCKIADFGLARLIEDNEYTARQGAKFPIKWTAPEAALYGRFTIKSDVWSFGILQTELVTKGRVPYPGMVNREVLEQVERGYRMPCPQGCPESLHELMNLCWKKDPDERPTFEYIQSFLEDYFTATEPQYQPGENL
Sequence of Nuclear receptor ROR-gamma (Homo sapiens) (P51449 whole entry, looked up): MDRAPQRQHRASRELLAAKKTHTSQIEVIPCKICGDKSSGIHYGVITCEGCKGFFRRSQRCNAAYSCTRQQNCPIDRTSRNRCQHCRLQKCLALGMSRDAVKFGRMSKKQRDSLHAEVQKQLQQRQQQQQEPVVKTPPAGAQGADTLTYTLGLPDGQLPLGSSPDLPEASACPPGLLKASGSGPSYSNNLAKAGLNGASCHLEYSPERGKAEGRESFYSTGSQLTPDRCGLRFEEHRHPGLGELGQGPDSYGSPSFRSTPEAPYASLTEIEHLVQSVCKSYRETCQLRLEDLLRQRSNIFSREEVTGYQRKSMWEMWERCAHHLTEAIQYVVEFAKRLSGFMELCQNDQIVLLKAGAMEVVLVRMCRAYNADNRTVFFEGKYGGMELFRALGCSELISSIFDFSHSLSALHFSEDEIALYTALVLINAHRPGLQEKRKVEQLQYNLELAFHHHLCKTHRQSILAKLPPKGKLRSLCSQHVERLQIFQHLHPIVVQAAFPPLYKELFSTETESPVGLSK
Sequence of Tumor necrosis factor (Homo sapiens) (P01375 whole entry, looked up): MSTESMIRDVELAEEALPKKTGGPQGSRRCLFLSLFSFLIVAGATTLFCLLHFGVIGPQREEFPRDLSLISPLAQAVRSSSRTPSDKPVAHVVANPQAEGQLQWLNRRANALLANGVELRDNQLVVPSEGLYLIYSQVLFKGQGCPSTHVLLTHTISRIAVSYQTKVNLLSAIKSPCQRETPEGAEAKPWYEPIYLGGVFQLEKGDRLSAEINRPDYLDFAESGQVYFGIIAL

CC1(C)Cc2c(-c3ccccc3)c(-c3ccc(Cl)cc3)c(CC(=O)O)n2C1
inactive: Potency [1]

NC[C@H](O)c1ccc(O)c(O)c1
inactive: activation [2] 0.207% | max response [3] -1.8%

NS(=O)(=O)c1cc2c(cc1Cl)NC=NS2(=O)=O
inactive: activation [4] -2.13% | activation [5] -0.0978% | outcome [6] | outcome [7] | outcome [8] | activation [2] -1.42% | max response [3] -1.54% | outcome [9]

O=C1CCCC2=C1C(c1[nH]ncc1Cl)N=C(Nc1nc3ccccc3o1)N2 (stereo not drawn)
inactive: Potency [1]

C[C@@H]1CN(Cc2ccc(F)cc2)[C@@H](C)CN1C(=O)c1cc2c(C(=O)C(=O)N(C)C)cn(C)c2cc1Cl
inactive: Potency [1]

O=c1[nH]cnc2[nH]ncc12
inactive: activation [5] 1.17% | outcome [10] | activation [2] -0.722% | max response [3] -0.201% | outcome [9]
